Compound activity from PubChem BioAssay.
Sampled rows, rich in hits. Any-hit rate of the full collection: about 12%.
RORg inh: qHTS for inhibitors of ROR gamma transcriptional activity; Nuclear receptor ROR-gamma (Mus musculus), P51450; Drosophila S2 Gal4-RORgamma UAS-luciferase reporter, 20 h; Potency, µM (doses to about 53.6 µM), inactives show at the top dose activity change, negative = inhibition, actives largely listed as inhibitors; 310,000 compounds, 5.4% hits; AID 2551, 2010; also: nearly all actives have a fitted effect of over 60% in size
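Using a luciferase readout, inhibitors were identified by reduced reporter activity in Drosophila cells coexpressing a copper-inducible Gal4–ROR gamma fusion and UAS-driven Photinus luciferase, incubated 20 hr after 700 uM copper sulfate.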
PLK1 PBD block: qHTS for Inhibitors of PLK1-PDB (polo-like kinase 1 - polo-box domain): Primary Screen; Potency, µM, for inactives: max response, negative = inhibition, usual class: inhibitors; 360,000 compounds, 2.8% hits; Plk1 PBD binding of FITC phosphopeptide, fluorescence polarization; Serine/threonine-protein kinase PLK1 (Homo sapiens), P53350; also: series mostly up to about 57 µM; nearly all actives have a fitted effect of over 65% in size
VP16 counter: VP16 counterscreen qHTS for inhibitors of ROR gamma transcriptional activity; 310,000 compounds, 3.5% hits; Potency, µM (top dose mostly 53.6 µM), for the others: at the top dose activity, negative = inhibition, actives largely listed as inhibitors; Drosophila S2 Gal4-VP16 UAS-luciferase, luminescence, 20 h;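 also: Gal4-VP16 expression switched on by copper sulfate through the metallothionein promoter; nearly all actives have a fitted effect of over 50% in size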
ALDH1A1 inh: qHTS Assay for Inhibitors of Aldehyde Dehydrogenase 1 (ALDH1A1) | Aldehyde dehydrogenase 1A1 (Homo sapiens), P00352 | Purified ALDH1A1, NADH fluorescence, propionaldehyde substrate | Potency, µM (doses to about 75.3 µM), for the others: at the top dose activity, negative = inhibition, most hits filed as inhibitors | 220,000 compounds, 7.3% hits | AID 1030, 2008; active = well fitted inhibition curve with a large enough effect, not every such curve was filed as active; inconclusive = small, poorly fitted or top-dose-only effect, or another doubt; inactive = no such curve, though single readings can be large or run the other way;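 also: plate controls were no enzyme wells and a reference inhibitor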
Target sequence (P00352 whole entry, looked up): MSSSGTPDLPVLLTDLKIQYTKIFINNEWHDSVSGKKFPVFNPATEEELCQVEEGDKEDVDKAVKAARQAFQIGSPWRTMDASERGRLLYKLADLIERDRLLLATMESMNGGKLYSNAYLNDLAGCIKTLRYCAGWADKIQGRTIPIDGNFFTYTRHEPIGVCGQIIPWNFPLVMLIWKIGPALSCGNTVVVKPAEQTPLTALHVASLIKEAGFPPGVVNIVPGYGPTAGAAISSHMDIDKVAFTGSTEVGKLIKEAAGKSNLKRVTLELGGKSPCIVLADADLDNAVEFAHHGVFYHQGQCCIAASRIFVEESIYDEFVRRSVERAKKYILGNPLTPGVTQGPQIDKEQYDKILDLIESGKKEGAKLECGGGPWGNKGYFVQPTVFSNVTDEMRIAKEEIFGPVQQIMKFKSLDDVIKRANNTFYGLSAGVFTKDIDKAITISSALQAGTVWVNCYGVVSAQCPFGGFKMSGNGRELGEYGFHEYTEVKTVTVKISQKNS
Sfp inh: qHTS Assay for Inhibitors of Bacillus subtilis Sfp phosphopantetheinyl transferase (PPTase). Biochemical Sfp PPTase activity, qHTS. Potency, µM, for inactives: largest response in the series, negative = inhibition, actives largely listed as inhibitors. 310,000 compounds, 3.5% hits. AID 1490, 2009;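 also: the enzyme is Sfp with the accession as filed and its product quenches rhodamine fluorescence; 0% = enzyme reaction without inhibitor and -100% = no enzyme wells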
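Sfp 15 nM + cpd, 15 min RT; start w/ rhodamine-CoA 5 uM, BHQ-2-YbbR 12.5 uM (final); 50 mM Hepes pH 7.6, 10 mM MgCl2, 0.01% NP-40, 0.01% BSA; read 525/598 nm at 0 and 30 min.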
Numbers without * were called inactive; ? = inconclusive; · = no result shown; [ ] = another dose, or the depositor's remark. Unless noted, calls follow the shape of the dose curve; as a rule, active = well fitted curve in the direction sought with a large enough effect; inconclusive = small, poorly fitted or top-dose-only effect, or another doubt; inactive = no such curve, though single readings can be large; an effect the other way counts as inactive or inconclusive. Unless noted, % is scaled to controls: 0 for no effect and ±100 for the full control effect; potency is read from the fitted curve at half-maximal effect.

SMILES	RORg inh	PLK1 PBD block	VP16 counter	ALDH1A1 inh	Sfp inh
CC1=C(C(=O)Nc2ccccn2)C(c2ccccc2Cl)NC(=S)N1 (stereo unspecified)	-4.1%	-12.8%	-23.9%	2.51µM*	-11.4%
CCCC12CN3CCN(CC(C3)/C1=N\NC(=O)Nc1ccccc1)C2	-4.9%	1.8%	-2.7%	2.7%	21.4%
S=c1[nH]nc(COc2ccccc2)n1-c1ccc(Cl)cc1	·	-18.1%	·	·	·
CCOC(=O)c1ccc(NC(=S)N(CCN(C)C)C(C)c2ccncc2)cc1 (stereo unspecified)	-0.4%	-7.4%	0.9%	·	15.0%
S=c1[nH]nc(COc2cccc3ccccc23)n1Cc1ccccc1	3.16µM*	-18.8%	?	·	7.4%
Cc1c(C(=O)N(C)C2CCCCC2)sc2nc3ccc(N)cc3n12	40.3%	·	-2.7%	?	15.8%
CCN(CC)CCCNC(=O)CNC(=S)N(CCCN1CCOCC1)Cc1cccs1	-2.6%	18.9µM*	8.7%	1.9%	9.9%
CN(Cc1cn(Cc2ccc(Cl)cc2)nn1)C1CN(Cc2cn(Cc3ccc(Cl)cc3)nn2)S(=O)(=O)C1 (stereo unspecified)	·	-11.3%	·	·	·
CCC(=O)NC(=S)Nc1ccc(S(=O)(=O)N2CCN(C)CC2)cc1	-2.1%	-1.2%	5.7%	6.5%	2.3%
COCCn1c(=O)c(-c2ccc(Cl)cc2)nc2cnc(OCc3ccccc3)nc21	-21.0%	·	2.5%	?	17.4%
Cc1ccc(NC(=S)NCCc2c[nH]c3ccccc23)c(C)c1	7.94µM*	3.4%	17.8µM*	?	6.7%
OCC1OC(c2ccccc2)C=CC1Oc1ccc(C2CCCC2)cc1 (stereo unspecified)	-12.2%[10 µM]	·	1.5%[10 µM]	1.5%[13.5 µM]	?
CCCCC1SC(N)=NC1=O (stereo unspecified)	·	-3.8%	·	·	·
C(#Cc1ccccc1)C[N+]1(CC#Cc2cccc3ccccc23)CCCC1	-1.2%	-7.8%	15.8µM*	-6.1%	?
N#CCc1ccc(NC(=O)/C=C/c2ccc([N+](=O)[O-])o2)cc1	-14.9%	-23.0%	-15.0%	20µM*	?
COCCNC(=O)c1cc2cc(Cl)cc(Cl)c2oc1=O	-8.2%	?	-4.7%	25.1µM*	-1.2%
Cc1ccccc1OCc1n[nH]c(=S)n1Cc1ccccc1	3.55µM*	-19.8%	?	-13.2%	15.5%
COc1c(-c2coc3cc4c(cc3c2=O)CC(O)C(C)(C)O4)ccc2c1C=CC(C)(C)O2 (stereo unspecified)	1.12µM*	·	-4.2%	?	-39.5%
CC1CCN(C(=O)COc2cccc3c2CCN(Cc2ccccc2)C3=O)CC1	30.8%	-12.0%	2.2%	28.2µM*	3.9%
Cc1cc(NCc2ccccc2)nc2ccccc12	39.5%	0.1%	6.4%	?	8.1%
Cc1ccc(-n2c(N)c(C(=O)NCc3cccnc3)sc2=S)cc1	11.9%	28.2µM*	-6.9%	?	35.5µM*
COC(=O)[C@]12CCCCC=C1N(CCC1=CCCCC1)C(=O)[C@H](CC(=O)NCc1cccc3ccccc13)C2	·	-2.8%	·	·	·
CC1CCCN(c2ccc(C(=O)NCc3cccs3)cn2)C1 (stereo unspecified)	?	-6.9%	5.3%	?	-3.8%
CC[C@H](C)[C@H](NC(=O)CNC(=O)[C@H](CCCNC(=N)N)NC(=O)[C@H](CO)NC(=O)[C@H](C)NC(=O)[C@H](Cc1ccc(O)cc1)NC(=O)[C@H](Cc1c[nH]c2ccccc12)NC(=O)[C@H](C)NC(=O)[C@@H]1CCCN1C(=O)[C@H](CC(N)=O)NC(=O)[C@@H](NC(=O)[C@H](CC(=O)O)NC(=O)[C@@H]1CCCN1C(=O)[C@@H](NC(=O)[C@H](CCCNC(=N)N)NC(=O)[C@@H](NC(=O)[C@H](CCC(=O)O)NC(=O)[C@H](CCSC)NC(=O)[C@H](CO)NC(=O)[C@H](Cc1cnc[nH]1)NC(=O)[C@H](CCCNC(=N)N)NC(=O)[C@H](Cc1cnc[nH]1)NC(=O)[C@@H](NC(=O)[C@H](CCCNC(=N)N)NC(=O)[C@@H](N)CO)[C@@H](C)O)[C@@H](C)CC)[C@@H](C)O)[C@@H](C)CC)C(=O)N[C@@H](CCCNC(=N)N)C(=O)N1CCC[C@H]1C(=O)N[C@H](C(=O)NCC(=O)N[C@@H](CCCNC(=N)N)C(=O)N[C@@H](Cc1ccccc1)C(N)=O)C(C)C	4.5%	·	4.7%	·	17.3%
CC1(C)OC(=O)C(=NNc2ccccc2)C(=O)O1	?	-8.3%	-3.9%	15.8µM*	11.8%
COc1ccccc1NC(=S)NCC1CCCO1 (stereo unspecified)	?	-16.1%	?	3.6%	1.3%
Cc1cc(C(=O)CSc2nc(N)cc(=O)[nH]2)c(C)n1-c1ccc(OC(F)F)cc1	-38.3%	6.5%	10µM*	1.0%	5.9%
O=C(CN1CCCN(S(=O)(=O)c2ccc(F)cc2)CC1)Nc1ccccc1Br	3.4%	1.8%	3.5%	28.2µM*	-0.9%
